This is a sample that favours compounds with a hit; in the whole collection about 1.2% have one here.
Furin inhibitor – human furin inhibitors, primary screen, biochemical, fluorescence intensity; P09958; purified furin, fluorogenic substrate cleavage; inhibition, % at 20 µM or 30 µM; 220,000 tested, 0.061% active; AID 463115, 2010; in the data active = inhibition above about 25%
Target sequence (P09958 108-714 limits assumed): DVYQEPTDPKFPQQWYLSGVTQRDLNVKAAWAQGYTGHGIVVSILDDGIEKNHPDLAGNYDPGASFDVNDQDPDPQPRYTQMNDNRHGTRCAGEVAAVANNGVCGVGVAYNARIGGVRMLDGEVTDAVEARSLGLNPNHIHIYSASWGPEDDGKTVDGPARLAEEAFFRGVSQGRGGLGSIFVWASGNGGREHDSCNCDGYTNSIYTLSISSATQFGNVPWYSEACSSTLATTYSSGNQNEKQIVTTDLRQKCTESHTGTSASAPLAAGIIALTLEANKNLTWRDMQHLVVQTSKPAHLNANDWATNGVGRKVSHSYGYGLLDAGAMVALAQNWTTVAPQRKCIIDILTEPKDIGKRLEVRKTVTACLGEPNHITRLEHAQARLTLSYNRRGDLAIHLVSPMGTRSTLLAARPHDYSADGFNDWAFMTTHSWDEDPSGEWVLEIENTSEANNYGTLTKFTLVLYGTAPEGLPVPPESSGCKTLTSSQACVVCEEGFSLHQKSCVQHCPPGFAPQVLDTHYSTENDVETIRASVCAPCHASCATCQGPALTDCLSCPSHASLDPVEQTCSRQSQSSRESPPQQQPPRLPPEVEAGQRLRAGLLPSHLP
SUMO HTRF inh – inhibitors of in vitro SUMOylation cascade, primary screen, biochemical, HTRF, uHTS | inhibition, % at 35 µM | HTRF SUMOylation assay, SAE1/SAE2 + UBC9 | 290,000 tested, 0.36% active | SUMO-conjugating enzyme UBC9 (Homo sapiens), P63279; in the data active = inhibition above about 50%, passing the limit was not always enough
PKD1 inh – inhibitors of human PKD1 kinase, biochemical, fluorescence polarization. PKD1 kinase fluorescence polarization assay. inhibition, % (test concentration not listed). 200,000 tested, 0.056% active. AID 797, 2007; in the data active = inhibition above about 50%
FAS TE block – FAS thioesterase domain inhibitors, primary screen, biochemical, fluorescence intensity, uHTS; recombinant FAS-TE, OMFH fluorogenic substrate, fluorescence endpoint; inhibition, % at 15 µM; 360,000 tested, 0.67% active; AID 602261, 2012;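 active = compounds whose normalised, plate-corrected inhibition of enzyme fluorescence in the single-dose primary screen is 50% or more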
p97 ATPase inh – inhibitors of human p97 ATPase, primary screen, biochemical; recombinant p97 ATPase, Kinase-Glo ATP luminescence, 3 h; inhibition, % at 8 µM; 220,000 tested, 0.42% active; in the data active = inhibition above about 15%
DTT redox prof – compounds producing H2O2 with reducing agent – biochemical, NIH compound library profiling, artefact control for MLSCN library redox annotation, primary screen | DTT-dependent redox cycling H2O2, phenol red/HRP absorbance; 100% = 100 µM peroxide control, 0% = buffer | activation, % at 10 µM | 200,000 tested, 0.03% active;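 active = activation of at least 50% relative to the plate's high and low controls in the primary single-dose screen; inactive = activation below 50%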;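 also: compound incubated with DTT at 0.8 mM final as the reducing agent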
FAS-TE conf – FAS thioesterase domain inhibitors, confirmation, biochemical, fluorescence intensity, single concentration. shares compounds with FAS TE block. inhibition, % at 15 µM. AID 624325, 2012. 2,300 tested, 45% active. recombinant FAS-TE, OMFH fluorogenic substrate;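 active = compounds inhibiting the enzyme by at least 50% at 15 µM in any one of the replicates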
A number is an active result; i = inactive; nt = no result given.

SMILES	Furin inhibitor	SUMO HTRF inh	PKD1 inh	FAS TE block	p97 ATPase inh	DTT redox prof	FAS-TE conf
Oc1ccc(Br)cc1CNc1cccc2cccnc12	nt	i	nt	i	nt	nt	nt
COc1ccc(C2CC(c3ccccc3)=NN2C(=O)COC(=O)c2cnc(Cl)c(Cl)c2)cc1 (configuration not stated)	i	i	i	i	i	i	nt
O=C(CCN1C(=O)/C(=C\c2cccs2)SC1=S)NC1=NCCS1	i	i	i	i	i	i	nt
Nc1nc2c(s1)COc1ccccc1-2	i	i	i	i	i	i	nt
COc1ccc(NC(=O)C(Sc2nnc(-c3ccncc3)n2-c2ccccc2C)c2ccccc2)cc1Cl (configuration not stated)	i	i	i	56	i	i	i
CCCC(=O)N(C1CC(C)C(C#N)(C#N)C1(C#N)C#N)N(C)C (configuration not stated)	i	i	nt	62	i	nt	68
CCOC1=C2[C@@H](CN(S(=O)(=O)c3ccc(C)cc3)[C@H]2c2cccc3ccccc23)[C@H]2C(=O)N(Cc3ccccc3)C(=O)[C@H]2C1	nt	nt	nt	60	nt	nt	i
COc1ccc(S(=O)(=O)N(C)C[C@H]2Oc3c(NC(=O)Nc4ccc(C(F)(F)F)cc4)cccc3C(=O)N([C@H](C)CO)C[C@@H]2C)cc1	nt	nt	nt	61	nt	nt	i
COC(=O)[C@@]1(Cc2ccc(OC)cc2)[C@H]2c3cc(C(=O)N4CCCC4)n(CCc4c[nH]c5ccccc45)c3C[C@H]2CN1C(=O)c1ccccc1	nt	nt	nt	58	nt	nt	i
CCn1c(C)c(C(C)=O)c(N2CCN(C(c3ccccc3)c3ccccc3)CC2)nc1=S	i	i	i	69.7	i	i	60.8
COc1ccc2c3c(cccc13)C(=O)N(O)C2=O	i	i	i	i	i	i	nt
O=[N+]([O-])c1c(Nc2ccc(O)cc2)cc(Cl)c2nonc12	nt	i	nt	60	nt	nt	44
CCOc1ncccc1C(=O)OCC(=O)NC1CCCCC1	nt	nt	nt	i	nt	nt	nt
CCn1c(C)c(C(C)=O)c(N2CCN(c3ccccc3)CC2)nc1=S	i	i	i	i	i	i	nt
O=C(NCc1ccc(F)cc1)C(C(=O)NCc1ccc(F)cc1)c1ncc(C(F)(F)F)cc1Cl	i	i	i	58	i	i	62
O=C1C2C3CCC(O3)C2C(=O)N1c1cccc(O)c1 (configuration not stated)	nt	i	nt	i	nt	nt	nt
Cc1ccc(/C=C/c2ccc(=O)n(Cc3ccc(F)cc3)n2)cc1	i	i	i	50.4	i	i	39.5
CCn1c(SCC(=O)Nc2ccccc2)nc2c(c1=O)SCC2	nt	nt	nt	i	nt	nt	nt
CC(C)(C)N(Cc1ccccc1)C(=O)COC(=O)c1ccc([N+](=O)[O-])o1	nt	nt	nt	50	nt	nt	52
CC1(C)CC[C@]2(C(=O)n3ccnc3)CC[C@]3(C)[C@H](C(=O)C=C4[C@@]5(C)C=C(C#N)C(=O)C(C)(C)[C@@H]5CC[C@]43C)[C@@H]2C1	nt	nt	nt	96.2	nt	nt	68.5
CCCCCCn1c(=O)c(F)cn(Cc2ccc(OC)c([N+](=O)[O-])c2)c1=O	i	i	i	58	i	i	57
Cc1ccc(-c2nnc(COC(=O)c3cc(=O)[nH]c4ccccc34)o2)cc1	nt	i	nt	66	nt	nt	49
C[C@@H]1CCC(=O)N(CC[C@H](Oc2ccccc2)c2ccccc2)CC1	nt	i	nt	i	nt	nt	nt
CCOc1ccc(S(=O)(=O)c2c(C(=O)c3ccccc3)cnc3cc4c(cc23)OCCO4)cc1	i	i	i	80	i	i	i
COC(=O)c1cccc(NC(=S)NCc2ccc(Cl)cc2)c1	i	i	i	i	i	i	nt
SMILES	Furin inhibitor	SUMO HTRF inh	PKD1 inh	FAS TE block	p97 ATPase inh	DTT redox prof	FAS-TE conf
Nc1cc(=O)[nH]c(=O)n1Cc1ccccc1	i	i	i	i	i	i	nt
O=C(c1nn2c(C(F)(F)F)cc(-c3cccs3)nc2c1Cl)N1CCCc2ccccc21	i	i	i	68.2	i	i	i
C/C(Nc1ccc(Cl)cc1)=C1/CCOC1=O	nt	nt	nt	i	nt	nt	nt
Cc1cc(C)cc(C(=O)N[C@@H](C)C(=O)N2CCC3(CC2)NCCc2[nH]cnc23)c1	nt	nt	nt	i	nt	nt	nt
CCC1Oc2ccccc2N(CC(=O)NCCCN2CCN(c3ccc(OC)cc3)CC2)C1=O (configuration not stated)	nt	i	nt	i	nt	nt	nt
C=CCN1C(=O)/C(=C/c2ccc(OC(C)=O)c(OCC)c2[N+](=O)[O-])SC1=S	i	i	i	75	i	i	46
CCn1c(=N)c(S(=O)(=O)c2ccccc2)cc2c(=O)n3ccccc3nc21	i	i	i	55	i	i	i
Cc1ccc(Sc2ncccc2C(=O)NCC(c2ccc(F)cc2)N2CCOCC2)cc1C (configuration not stated)	nt	nt	nt	i	nt	nt	nt
CCOC(=O)[C@@H]1[C@H]2COc3cc(OC)ccc3[C@H]2N2C(=O)N(c3cccc(Cl)c3)C(=O)[C@@]12C	nt	i	nt	73.9	nt	nt	48.1
O=C1CN=C(Nc2ccccc2Cl)N1c1ccccc1	i	i	i	i	i	i	nt
O=C1/C(=C\c2ccco2)SC(=S)N1C1CCS(=O)(=O)C1 (configuration not stated)	i	i	nt	i	i	nt	nt
O=C(/C=C/c1cccc([N+](=O)[O-])c1)NCCSCc1ccc(Cl)cc1Cl	i	i	i	58.8	i	i	58.0
COC(=O)c1cc(C(=O)Nc2nnc(CC(C)C)s2)cc([N+](=O)[O-])c1	i	i	i	51	i	i	i
Cc1ccc(-n2c3c(cc(C(=O)NCc4ccco4)c2=O)C(=O)CC(C)(C)C3)cc1	i	i	i	i	i	i	nt
O=C1NC(Cc2ccccc2)c2nc3ccc(Cl)cc3c(=O)n2-c2cc3ccccc3cc21 (configuration not stated)	nt	nt	nt	78	nt	nt	i
COc1cc([N+](=O)[O-])cc(/C=N/NC(=O)c2cccnc2)c1O	i	i	nt	61.9	i	nt	74.4
N#CC(CCc1ccccc1[N+](=O)[O-])(CCc1ccccc1[N+](=O)[O-])C(N)=O	nt	nt	nt	52	nt	nt	47
CN(Cc1ccc2c(c1)CCCN2C)C(=O)[C@H]1O[C@@H](n2ccc(=O)[nH]c2=O)[C@H](O)[C@@H]1O	nt	nt	nt	i	nt	nt	nt
COc1ccccc1NS(=O)(=O)c1cc(NC(=O)COc2ccccc2F)ccc1N1CCOCC1	nt	nt	nt	i	nt	nt	nt

Screens as filed in PubChem.
